S1P4 antagonist = human S1P4 receptor antagonism; O95977; S1P4-expressing cells, antagonist mode, reporter read-out; inhibition, % at 4.98 µM; hit rate 0.26% among 220,000; AID 1510; in the data active = inhibition above about 29%;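 also: 0% = wells stimulated with agonist and 100% = vehicle wells without agonist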
Target sequence (O95977 whole entry, looked up): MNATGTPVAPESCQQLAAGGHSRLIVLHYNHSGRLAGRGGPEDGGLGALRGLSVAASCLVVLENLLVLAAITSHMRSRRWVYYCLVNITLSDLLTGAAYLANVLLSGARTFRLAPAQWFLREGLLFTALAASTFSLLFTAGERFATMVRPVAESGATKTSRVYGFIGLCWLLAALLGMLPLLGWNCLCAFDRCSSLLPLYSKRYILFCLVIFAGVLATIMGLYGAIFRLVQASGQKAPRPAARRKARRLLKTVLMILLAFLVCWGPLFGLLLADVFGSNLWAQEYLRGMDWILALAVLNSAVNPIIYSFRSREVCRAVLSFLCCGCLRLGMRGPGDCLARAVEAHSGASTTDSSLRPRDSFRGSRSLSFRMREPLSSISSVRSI
PGE2 EP2 inh = inhibitors of human EP2 prostaglandin E2 receptor | P43116 | C6 glioma cells expressing human EP2, cAMP TR-FRET; cells stimulated with saturating PGE2 | inhibition, % at 25 µM | hit rate 0.52% among 260,000;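 active = percent inhibition above 40 after rounding to a whole number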;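 also: rat C6 glioma host cells with rolipram phosphodiesterase inhibitor present; the protocol text gives 20 µM as final concentration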
INS promoter inh = TRM-6 insulin promoter activity inhibition. TRM-6 cells (human fetal islet line), insulin promoter-eGFP reporter, imaging; reporter expression induced with tamoxifen. inhibition, % at 2 µM. hit rate 0.9% among 130,000. AID 1273;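 active = inhibition above the mean plus 3 SD, with well images judged a real hit on visual review, cut at about 60% in these data, passing the limit was not always enough; inconclusive = inhibition over the cutoff but images rejected on review; inactive = inhibition not above the cutoff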
S1P4 agonist = agonists of human S1P4 receptor | activation, % at 4.98 µM | S1P4-expressing cell line, agonist reporter assay | O95977 | hit rate 0.35% among 220,000; in the data active = activation above about 11%;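 also: 0% = DMSO vehicle and 100% = reference agonist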
S1P3 antag = antagonists of human S1P3 receptor; Q99500; CHO S1P3 NFAT-BLA reporter, FRET fluorescence, antagonist mode; inhibition, % at 4.98 µM; hit rate 0.27% among 170,000; AID 485;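 active = inhibition above the plate cutoff, the mean inhibition of test wells on that plate plus 3 SD, cut at about 28% in these data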;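 also: cells challenged with S1P at its EC80 of 0.8 µM; blue over green emission ratio from cleaved BLA substrate after 4 h stimulation; 0% = S1P-stimulated wells and 100% = unstimulated DMSO-only wells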
EP2 modulator = EP2 receptor (human) modulation; hit rate 0.83% among 260,000; induction, % at 25 µM; EP2-expressing cells, cAMP HTRF FRET, PGE2 co-stimulation; AID 940; P43116;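 active = compounds whose cAMP rise, as percent of the full-agonist control response, exceeds 60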;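 also: rat C6 glioma line stably carrying human EP2 under a CMV promoter; the protocol text gives 20 µM as final concentration; 100% = response of wells given 1 µM PGE2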
* marks the source's active call; other numbers are inactive results; ? = inconclusive; . = no result shown; ! = a repeat was not active. Sampled rows, rich in hits. Any-hit rate of the full collection: about 2.4%.

SMILES	S1P4 antagonist	PGE2 EP2 inh	INS promoter inh	S1P4 agonist	S1P3 antag	EP2 modulator
Cc1ccc2cc(C)c(SCC(=O)N3CCCC(C)C3)nc2c1 (stereo unspecified)	.	9	.	.	.	62*
CCOc1cc(C)nc(N2CCC(C(=O)Nc3ccccc3OCC)CC2)n1	5	-6	.	1	10	92*!
Cc1noc(C)c1CCC(=O)NC(C)Cn1nc2c(C)cc3ccccc3n2c1=O (stereo unspecified)	.	9	.	.	.	12
C[N+]1(CCC(=O)c2ccco2)CC2CCC(CC2)C1 (stereo unspecified)	.	45*	.	.	.	15
CN(C)CCN1C(=O)CC[C@@]2(C)C1=CC[C@H]1[C@H]2CC[C@@]2(C)[C@H]1CC[C@]2(C)O	.	50*	.	.	.	6
O=c1oc2ccccc2c(O)c1/C=N/c1ncccn1	.	7	.	.	-13	.
O=C(NC1CCCCC1)C1C2C=CC3(O2)C1C(=O)N(Cc1ccccc1)C3C(=O)NC1CCCCC1 (stereo unspecified)	.	8	.	.	.	19
CC[n+]1c(/C=C2\Sc3ccccc3N2C)ccc2cccc(C)c21	-19	107*	.	-1	25	-28
O=C(O)c1ccc(Oc2ccccc2)o1	6	4	.	-1	-16	70*
O=C(O)c1ccn2c(C(=O)c3ccc(Cl)cc3)c(-c3ccccc3)cc2c1	-2	7	.	-1	-9	77*
Clc1ccccc1N/N=C/c1ccc2c(c1)OCO2	4	9	64*	-4	-3	-9
Cc1nn(-c2cc(C)c3ccccc3n2)c2c1CCC2	-10	0	-6	1	-10	64*
Cc1ccc2c(Cl)c(C)c(N3CCCC3)nc2n1	-28	8	77*	1	5	-6
CC1(C)CC(N(Cc2ccc(F)cc2)CC2CCOC2)CC(C)(C)N1 (stereo unspecified)	.	8	.	.	.	-76
Cc1ccc(CN2CCc3c(nc(N4CCC(C)CC4)[nH]c3=O)C2)cc1	.	.	.	.	.	-14
CN(Cc1cccs1)c1ncnc2sccc12	-2	12	-16	1	-12	-22
COc1ccccc1CN1C(=O)[C@@H]2C(CCC(N)=O)NC3(C(=O)Nc4c3ccc(Cl)c4C)[C@@H]2C1=O (stereo partly specified)	5	9	71*	-1	-12	7
CCc1nn(CC(N)=O)c(=O)c2cc3sccc3n12	.	5	.	.	.	-11
Cc1ccc2cc(CN(C(=O)N3CCOCC3)C3CCCC3)c3nnnn3c2c1	.	16	.	.	.	9
C=CCNc1ncnc2scc(-c3ccccc3)c12	.	13	.	.	.	-31
N#CC(C#N)=C1C=CC=CN1/C(=C\c1ccco1)C(=O)c1ccc(Br)cc1	9	49*	-220	2	3	-2
COc1ccc(N2CCN(C(=O)CSc3nnc(-c4ccccc4C)o3)CC2)cc1	.	27	.	.	.	-1
O=c1[nH]cnc2c1ncn2C1O[C@H](CO)[C@@H](O)[C@H]1O (stereo partly specified)	.	8	.	.	.	-5
COC(=O)CSc1ccc(-c2nc3ccc(C)cc3[nH]2)cn1	2	59*	-24	-1	.	-22
Cc1cc(C)c2c(SCc3ccc(Cl)cc3Cl)nc(N)nc2n1	.	47*	.	.	.	-1
SMILES	S1P4 antagonist	PGE2 EP2 inh	INS promoter inh	S1P4 agonist	S1P3 antag	EP2 modulator
CCn1c2cc(C)sc2c2cnn(CC(=O)N3CCCCCC3)c(=O)c21	.	.	.	.	.	-36
COc1ccccc1NC(=O)CSc1nc2sc(C)c(C)c2c(=O)n1-c1ccccc1	.	2	.	.	.	4
Nc1ncnc2c1C1(CCCCC1)Cc1ccccc1-2	8	9	7	0	-2	80*!
Cc1cc2c3c(ccc(C)c3n1)N=CN2c1ccccc1	-3	15	81*	-2	.	-18
Cn1ccnc1Sc1nc(Nc2cccc(Cl)c2)nc(N2CCOCC2)n1	15	7	16	3	8	61*
COC(=O)CS(=O)(=O)c1nnc([C@H](Cc2ccccc2)NC(=O)OC(C)(C)C)o1	-1	10	70*	-2	-10	12
C=CCn1c(SCc2ccc(C(=O)O)cc2)nc2sc(C)c(C)c2c1=O	-18	15	.	0	4	52
CCc1nn(CC(=O)NC2CCC2)c(=O)c2cc3ccsc3n12	.	.	.	.	.	4
CCCn1c(=N)c(C(=O)NCC)cc2c(=O)n3cc(C)ccc3nc21	.	10	.	.	.	-15
COc1c(C(=O)NC2CCCOC2)cnc2cc(Cl)ccc12 (stereo unspecified)	.	10	.	.	.	-28
O=C(Nc1cccc2ccccc12)c1cccc(NC(=O)c2ccco2)c1	.	11	.	.	.	-101
CNSc1nncs1	.	10	.	.	.	-7
COc1ccc2c(c1)NC1(CCN(Cc3cc4c(cc3Cl)OCO4)CC1)c1cccn1-2	.	0	.	.	.	-47
C=CCN1CCN(C(c2ccc(OC)c(OC)c2)c2nnnn2Cc2ccc(F)cc2)CC1 (stereo unspecified)	.	12	.	.	.	-18
CCOc1cc(/C=C2\Sc3ccccc3C2=O)cc(Br)c1OCC(=O)O	.	13	.	.	.	-150
COc1cccc(OC)c1OCCN(C)C	6	9	70*	3	.	-8
CC(=O)Nc1ccc2c(c1)C(=Nc1ccc(C(=O)O)cc1)c1ccccc1-2	.	59*	.	.	.	-7
O=c1c(O)c(-c2ccccc2)oc2ccccc12	.	112*	.	.	.	-22
CCOc1ccc2c(c1)C1(SC(NC(C)=O)=NN1C(C)=O)C(=O)N2CC (stereo unspecified)	.	6	.	.	.	6
COC(=O)c1ccc(/C=N/Nc2nc3ccccc3[nH]2)cc1	-2	8	.	0	-16	-57
COC(=O)c1ccc(CCc2cc(O)ccc2O)cc1	.	47*	.	.	.	-5
Cc1cccc2cc(C(c3nnnn3Cc3ccc(F)cc3)N3CCCCCC3)c(=O)[nH]c12 (stereo unspecified)	.	22	.	.	.	67*
O=C(Cc1ccccc1)NC1CCS(=O)(=O)C1 (stereo unspecified)	-3	18	54	0	.	-10
COc1cccc(N2CCN(CC(O)c3ccc4c(c3)CC(C)O4)CC2)c1 (stereo unspecified)	.	9	.	.	.	-52
NS(=O)(=O)c1ccc(NC(=O)c2ccc(-c3cc(Cl)ccc3Cl)o2)cc1	.	7	.	.	.	-4
CCOC(=O)CSC1=NC(=O)/C(=C\c2ccc(OC(C)=O)cc2)S1	2	53*	0	-2	.	-40
N=c1oc2cc(O)ccc2cc1C(=O)Nc1ccccn1	-52	13	.	74*	-72	-36
CC1CCCCN1CC(=O)Nc1ccc(S(=O)(=O)NC2CCCCC2)cc1 (stereo unspecified)	.	14	.	.	.	-23
Cc1cn2c3c(=O)[nH]c(=O)n(C)c3nc2n1Cc1ccccc1	.	23	.	.	.	-10
